Measured values reported in PubChem BioAssay AID1159580 (chemical genetic matrix, 2015).
About 2,000 (36%) of roughly 5,500 compounds were called active. Inconclusive results (about 18%) are left out. No stated cut-off is given here; in the data, active means normalized growth mostly below about 0.91 (no sharp cut-off); inconclusive means no clear call, values can overlap the other calls; inactive means mostly above about 0.92. The list shows a part of the results.

Assay: chemical genetic growth profiling, strain panel (AID 1159580);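 further: tested at 20 µM; growth read once vehicle control cultures reached saturation at 30 °C; 1 = growth at the plate median or of vehicle wells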
Conditions: S. cerevisiae deletion strains, growth OD

Measured: normalized growth

CNS(=O)(=O)Cc1ccc2[nH]cc(CCN(C)C)c2c1
inactive: locus YAL021C, strain ccr4, stronger effect = lower value 0.999 | locus YAL026C, strain drs2, stronger effect = lower value 1.02 | locus YAL030W, strain snc1, stronger effect = lower value 1.02 | locus YBL061C, strain skt5, stronger effect = lower value 1.03 | locus YBR009C, strain hhf1, stronger effect = lower value 1.03 | locus YBR023C, strain chs3, stronger effect = lower value 1.03 | locus YBR171W, strain sec66, stronger effect = lower value 1.04 | locus YBR231C, strain swc5, stronger effect = lower value 1.03 | locus YBR279W, strain paf1, stronger effect = lower value 1.02 | locus YCL011C, strain gbp2, stronger effect = lower value 1.02 | locus YCL016C, strain dcc1, stronger effect = lower value 1.02 | locus YCL069W, strain vba3, stronger effect = lower value 1.03 | locus YCR088W, strain abp1, stronger effect = lower value 1.03 | locus YDL005C, strain med2, stronger effect = lower value 1.04 | locus YDL040C, strain nat1, stronger effect = lower value 1.02 | locus YDR001C, strain nth1, stronger effect = lower value 1.04 | locus YDR069C, strain doa4, stronger effect = lower value 1.02 | locus YDR137W, strain rgp1, stronger effect = lower value 1.04 | locus YDR159W, strain sac3, stronger effect = lower value 1.03 | locus YDR195W, strain ref2 1 | locus YDR297W, strain sur2, stronger effect = lower value 1.02 | locus YDR334W, strain swr1, stronger effect = lower value 1.02 | locus YDR335W, strain msn5, stronger effect = lower value 1.02 | locus YDR392W, strain spt3, stronger effect = lower value 1.01 | locus YEL003W, strain gim4, stronger effect = lower value 1.02 | locus YEL037C, strain rad23, stronger effect = lower value 1.03 | locus YEL061C, strain CIN8 (second series), stronger effect = lower value 1.03 | locus YER015W, strain faa2, stronger effect = lower value 1.02 | locus YER016W, strain bim1, stronger effect = lower value 1.02 | locus YER111C, strain swi4, stronger effect = lower value 1.02 | locus YER155C, strain BEM2 (second series), stronger effect = lower value 1 | locus YFR010W, strain ubp6, stronger effect = lower value 1.03 | locus YGL167C, strain pmr1, stronger effect = lower value 1.03 | locus YGL173C, strain kem1, stronger effect = lower value 1.05 | locus YGL227W, strain vid30, stronger effect = lower value 1.03 | locus YGL240W, strain doc1, stronger effect = lower value 1.02 | locus YGL253W, strain hxk2, stronger effect = lower value 1.02 | locus YHR013C, strain ard1, stronger effect = lower value 1.07 | locus YHR027C, strain rpn1, stronger effect = lower value 1.04 | locus YHR030C, strain SLT2, stronger effect = lower value 1.07 | locus YHR079C, strain IRE1, stronger effect = lower value 1.05 | locus YHR142W, strain chs7, stronger effect = lower value 1.04 | locus YJL092W, strain hpr5, stronger effect = lower value 1.03 | locus YJL095W, strain BCK1 (second series), stronger effect = lower value 1.02 | locus YJL095W, strain BCK1, stronger effect = lower value 1.01 | locus YJL115W, strain asf1, stronger effect = lower value 1.03 | locus YJL129C, strain trk1, stronger effect = lower value 1.07 | locus YJL154C, strain vps35, stronger effect = lower value 1.03 | locus YJL164C, strain tpk1, stronger effect = lower value 1.02 | locus YJL166W, strain qcr8, stronger effect = lower value 1.02 | locus YJL187C, strain SWE1, stronger effect = lower value 1.03 | locus YJR066W, strain TOR1, stronger effect = lower value 0.977 | locus YKL160W, strain elf1, stronger effect = lower value 1.02 | locus YKR026C, strain gcn3, stronger effect = lower value 1.03 | locus YKR091W, strain srl3, stronger effect = lower value 1.01 | locus YLL001W, strain dnm1, stronger effect = lower value 1.02 | locus YLL026W, stronger effect = lower value 1.01 | locus YLL041C, strain sdh2, stronger effect = lower value 1.02 | locus YLR027C, strain aat2, stronger effect = lower value 1.01 | locus YLR113W, strain HOG1, stronger effect = lower value 0.935 | locus YLR221C, strain rsa3, stronger effect = lower value 1.02 | locus YLR258W, strain gsy2, stronger effect = lower value 1.03 | locus YLR262C, strain YPT6 (second series), stronger effect = lower value 1.04 | locus YLR320W, strain mms22, stronger effect = lower value 1.04 | locus YLR342W, strain FKS1, stronger effect = lower value 1.02 | locus YLR357W, strain rsc2, stronger effect = lower value 1.02 | locus YLR370C, strain arc18, stronger effect = lower value 1.01 | locus YLR384C, strain iki3, stronger effect = lower value 1.03 | locus YML120C, strain ndi1, stronger effect = lower value 1.02 | locus YMR058W, strain fet3, stronger effect = lower value 1.04 | locus YMR125W, strain sto1, stronger effect = lower value 1.02 | locus YMR129W, stronger effect = lower value 1.01 | locus YMR205C, strain PFK2, stronger effect = lower value 1.05 | locus YMR231W, strain pep5, stronger effect = lower value 1.03 | locus YNL071W, strain lat1, stronger effect = lower value 1.03 | locus YNL183C, strain NPR1, stronger effect = lower value 0.97 | locus YNL209W, strain ssb2, stronger effect = lower value 1.02 | locus YNL248C, strain rpa49, stronger effect = lower value 1.06 | locus YNL322C, strain KRE1 (second series), stronger effect = lower value 1.02 | locus YNR049C, strain mso1, stronger effect = lower value 1.02 | locus YOR001W, strain rrp6, stronger effect = lower value 1.03 | locus YOR070C, strain gyp1, stronger effect = lower value 1.03 | locus YOR080W, strain dia2, stronger effect = lower value 1.03 | locus YOR083W, strain WHI5, stronger effect = lower value 1.01 | locus YOR106W, strain vam3, stronger effect = lower value 1.05 | locus YOR231W, strain MKK1, stronger effect = lower value 1.03 | locus YOR265W, strain rbl2, stronger effect = lower value 1.01 | locus YOR270C, strain vph1, stronger effect = lower value 1.1 | locus YOR290C, strain snf2, stronger effect = lower value 1.02 | locus YPL051W, strain arl3, stronger effect = lower value 1.02 | locus YPL078C, strain atp4, stronger effect = lower value 1.02 | locus YPL106C, strain sse1, stronger effect = lower value 1.03 | locus YPL240C, strain hsp82, stronger effect = lower value 1.02 | locus YPL256C, strain CLN2, stronger effect = lower value 1.06
